FLuc modulator: counter-screen for miR-21 project: firefly luciferase inhibitors or activators; P08659; purified FLuc, Km substrates, luminescence inhibition; Potency, µM (top dose mostly 57.5 µM), for the others: at the top dose activity change, negative = inhibition, usual class: inhibitors; 360,000 compounds, 6.9% hits;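 also: plate controls were vehicle for no effect and reference inhibitor for full effect; nearly all actives have a fitted effect of over 55% in size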
Target sequence (P08659 whole entry, looked up): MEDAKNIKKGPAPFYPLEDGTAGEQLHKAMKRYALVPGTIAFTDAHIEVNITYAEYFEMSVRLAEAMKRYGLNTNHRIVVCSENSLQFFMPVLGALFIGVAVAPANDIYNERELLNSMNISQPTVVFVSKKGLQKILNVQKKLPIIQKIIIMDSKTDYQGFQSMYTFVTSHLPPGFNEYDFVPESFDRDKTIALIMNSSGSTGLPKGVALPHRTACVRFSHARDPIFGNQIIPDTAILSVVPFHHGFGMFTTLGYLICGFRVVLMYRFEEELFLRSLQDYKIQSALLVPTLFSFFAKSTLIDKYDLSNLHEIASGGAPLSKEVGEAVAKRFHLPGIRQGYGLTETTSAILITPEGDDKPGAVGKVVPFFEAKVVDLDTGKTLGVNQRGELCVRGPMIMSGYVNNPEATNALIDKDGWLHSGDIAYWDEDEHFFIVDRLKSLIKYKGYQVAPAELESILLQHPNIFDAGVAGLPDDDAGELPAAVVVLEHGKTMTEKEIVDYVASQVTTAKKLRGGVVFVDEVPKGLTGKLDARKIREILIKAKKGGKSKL
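Purified P. pyralis luciferase (10nM final) with 10uM D-luciferin and 10uM ATP (Km levels) in 50mM Tris acetate pH 7.5, 10mM Mg acetate, 0.01% Tween-20, 0.05% BSA; qHTS 6-point titration, ~60 µM downward; luminescence read.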
NPC1 prom act: NPC1 promoter activation | 320,000 compounds, 2.4% hits | Huh7 NPC1 promoter luciferase reporter, 24 h | AID 485313 | Potency, µM (series often up to 9.22 µM), for inactives: top-dose activation, most hits filed as activators; also: % of control where 0% means no effect; nearly all actives have a fitted effect of over 60% in size
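NPC1 promoter–luciferase Huh7 cells; 24 h compound; luminescence.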
ELG1 genotox: inducers of genotoxicity in HEK293T ELG1-luciferase cells; 330,000 compounds, 1.3% hits; HEK293T ELG1-luciferase reporter, luminescence, 16 h; Potency, µM (titrated, usually from 46 µM), without a hit: top-dose activity change, positive = activation, hits mostly activators; also: % of control where 0% means no effect; nearly all actives have a fitted effect of over 60% in size
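Reporter readout depends on ELG1 protein level, which increases with genetic stress. After 16 hr compound exposure at 37 °C, luciferase activity was quantified using ONE-Glo.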
SMN2 splice enh: enhancers of SMN2 splice variant expression; HEK293 SMN2-luciferase splicing reporter, luminescence, 30-36 h; Potency, µM (highest dose often 46.1 µM), for the others: at the highest dose activity change, positive = activation, usual class: activators; 210,000 compounds, 2.8% hits; AID 1458; also: % of control where 0% means no effect; nearly all actives have a fitted effect of over 55% in size
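HEK293 cells carry an SMN2 […]–luciferase reporter in which exon 7 inclusion puts luciferase in frame. Cells were plated 10-12 h before compound addition, then incubated 30-36 h at 37C. ONE-Glo luminescence was read; sodium butyrate at 4.5 mM final served as control.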
Luc counter: Kinase-Glo luciferase inhibition (counter-screen). Q27757. Kinase-Glo luciferase, ATP luminescence, 8 min. Potency, µM (highest dose often 38.3 µM), inactives show at the highest dose activity change, negative = inhibition, most hits filed as inhibitors. 200,000 compounds, 0.28% hits; also: % is scaled to controls: 0 for no effect and ±100 for the full control effect; nearly all actives have a fitted effect of over 60% in size
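Substrate mix (final 50 mM imidazole pH 7.2, 50 mM KCl, 7 mM MgCl2, 10 uM ATP, 0.01% Tween 20, 0.05% BSA) plus pin-tool compound, then Kinase-Glo detection mix; 8 min ambient, luminescence read.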
Rab9 prom act: Rab9 promoter activation. Potency, µM (top dose mostly 9.22 µM), for inactives: at the highest dose activation, negative = inhibition, most hits filed as activators. 320,000 compounds, 2.8% hits. Huh7 Rab9 promoter-luciferase reporter, luminescence, 24 h; also: % of control where 0% means no effect; nearly all actives have a fitted effect of over 60% in size
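Luciferase signal after 10 min detection reagent at ambient indicates Rab9 promoter upregulation; stably transfected Huh7 cells were treated 24 h with compound in DMSO at 37 °C, 5% CO2.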
* marks the source's active call; other numbers are inactive results; ? = inconclusive; . = no result given. Shown are actives, neighbours in structure and some others; about 7.5% of the full set was active somewhere. Calls follow the shape of the dose curve; as a rule, active = well fitted curve in the direction sought with a large enough effect; inconclusive = small, poorly fitted or top-dose-only effect, or another doubt; inactive = no such curve, though single readings can be large; an effect the other way counts as inactive or inconclusive. Potency is read from the fitted curve at half-maximal effect.

SMILES | FLuc modulator | NPC1 prom act | ELG1 genotox | SMN2 splice enh | Luc counter | Rab9 prom act
COc1cc([N+](=O)[O-])ccc1NC(=S)NNC(=O)CCC(=O)Nc1ccccc1Cl | ? | ? | 9.2µM* | . | . | ?
COc1ccc2nc(SCC(=O)N(C)CC(=O)Nc3ccc(F)cc3)[nH]c2c1 | ? | 5% | 2% | . | . | -1%
COc1cccc(NC(=O)N2CCCC2C(=O)Nc2cc(C)ccc2OC)c1 (stereo not drawn) | 3% | 1% | -5% | . | . | -4%
Cc1ccc(CNCC(=O)Nc2ccc(N3CCOCC3)cc2)cc1 | -1% | -3% | 0% | . | . | -3%
CCCCNC(=O)c1cn(CC)c2ccc(S(=O)(=O)N3CCCCCC3)cc2c1=O | 0% | -6% | -9% | . | . | -6%
CCCc1cc(NCCCn2ccnc2)n2nc(C)c(-c3ccccc3)c2n1 | 5% | -10% | -4% | . | . | 1%
Cc1csc2nc(CSc3nc4ccccc4o3)c(Br)n12 | 8.5µM* | 3.5µM* | 2.9µM* | ? | -5% | 2.5µM*
COc1ccc(C(=O)Cn2c(=N)n(C)c3ccccc32)cc1 | 8.5µM* | 26% | ? | . | . | ?
COc1ccc(-n2nc(C(=O)NCC(=O)N3CCCC3)c3ccccc3c2=O)c(OC)c1 | 13µM* | -2% | 10% | . | . | 8%
COc1ccc(/C=N/n2cnnc2SCCO)cc1OC | ? | 4% | 15% | 13% | -5% | -3%
O=C(Nc1ccccc1)Nc1ccc(C(=O)N2CCCC2)cc1 | 2.4µM* | 0.56µM* | ? | 6.3µM* | 6.3µM* | 0.35µM*
Cc1ccc(NC(=O)c2ccc(-c3ccccc3)s2)cc1 | -15% | . | . | 5% | . | .
Clc1ccc(-c2nnc3sc(-c4ccccn4)nn23)cc1 | -1% | -5% | 1% | -1% | -5% | 2%
O=C(CCNC(=O)c1ccccc1Cl)NCCC1=CCCCC1 | 4% | 1% | 4% | . | . | -2%
Cc1cc(C)nc(N/N=C/c2ccco2)n1 | ? | 10% | 10% | ? | 9% | -3%
CC(C)c1ccc(Nc2nnc(SC3CCOC3=O)s2)cc1 (stereo not drawn) | 7.6µM* | 0% | -1% | 5% | -1% | 0%
CC1(C)CN(C(Cc2ccccc2)C(N)=O)C1=O (stereo not drawn) | -3% | -1% | 0% | . | . | 0%
O=C(Nc1ccc(NC(=O)c2sc3ccccc3c2Cl)cc1)c1ccco1 | 0% | -3% | 23µM* | -7% | 2% | -5%
C/C(=N\Nc1ccc(Cl)c(C(=O)O)c1)c1cccc([N+](=O)[O-])c1 | 19µM* | ? | 17% | . | . | ?
Cc1ccc(NC(=O)c2ccc(NS(=O)(=O)c3ccc4[nH]c(=O)[nH]c4c3)cc2)nc1 | ? | 9% | -5% | . | . | 1%
Cc1csc(SCCN2C(=O)c3ccccc3C2=O)n1 | 13µM* | ? | ? | 8% | 10% | ?
Cc1noc(NC(=O)c2ccccc2)c1C#N | -2% | 8% | 4% | -24% | 0% | -4%
O=C(/C=C/c1ccc(N2CCC(c3ccccc3)=N2)cc1)c1ccccc1 | 15µM* | 20% | -2% | -10% | -2% | 20%
Fc1ccc(CSc2nc3ccccc3[nH]2)c2ccccc12 | 24µM* | 0% | 5% | -5% | -5% | 17%
O=C(NCCc1cccnc1)c1cc(COc2ccc(F)cc2Cl)on1 | 19µM* | 8% | 0% | . | . | 6%
COc1ccc(C(=O)Nc2ccc3oc(-c4ccc5ccccc5c4)nc3c2)cc1Br | ? | . | . | -7% | . | .
Clc1cccc(-c2csc(-c3nc(-c4ccc(Br)s4)cs3)n2)c1 | -1% | . | . | 0% | . | .
O=C(COc1ccc(NC(=O)c2cccs2)cc1)c1ccc(F)cc1 | 1.9µM* | 11% | 22% | . | . | 18%
O=C(c1ccc(Cl)cc1)n1nc(-c2ccco2)nc1NCc1cccs1 | 3% | . | . | 21% | . | .

High-throughput results: PubChem, National Center for Advancing Translational Sciences (NCATS)
